Screens (PubChem)
uPA surface inh: qHTS for Inhibitors of Cell Surface uPA Generation | cell surface uPA generation assay, qHTS | Potency, µM (titrated, usually from 38.3 µM), hits mostly inhibitors | 330,000 compounds, 0.31% hits | AID 540303, 2011; active = well fitted inhibition curve with a large enough effect; inconclusive = small, poorly fitted or top-dose-only effect; inactive = no such curve, though single readings can be large or run the other way; tested in mouse RAW 264.7 cells; note: nearly all actives have a fitted effect of over 55% in size
TDP1 block: qHTS Assay for Inhibitors of Tyrosyl-DNA Phosphodiesterase (TDP1); Tyrosyl-DNA phosphodiesterase 1 (Homo sapiens), Q9NUW8; recombinant TDP1, AlphaScreen DNA substrate cleavage; Potency, µM (doses to about 130 µM), actives largely listed as inhibitors; 350,000 compounds, 0.28% hits; AID 485290, 2010; note: nearly all actives have a fitted effect of over 40% in size
Target sequence (Q9NUW8 whole entry, looked up): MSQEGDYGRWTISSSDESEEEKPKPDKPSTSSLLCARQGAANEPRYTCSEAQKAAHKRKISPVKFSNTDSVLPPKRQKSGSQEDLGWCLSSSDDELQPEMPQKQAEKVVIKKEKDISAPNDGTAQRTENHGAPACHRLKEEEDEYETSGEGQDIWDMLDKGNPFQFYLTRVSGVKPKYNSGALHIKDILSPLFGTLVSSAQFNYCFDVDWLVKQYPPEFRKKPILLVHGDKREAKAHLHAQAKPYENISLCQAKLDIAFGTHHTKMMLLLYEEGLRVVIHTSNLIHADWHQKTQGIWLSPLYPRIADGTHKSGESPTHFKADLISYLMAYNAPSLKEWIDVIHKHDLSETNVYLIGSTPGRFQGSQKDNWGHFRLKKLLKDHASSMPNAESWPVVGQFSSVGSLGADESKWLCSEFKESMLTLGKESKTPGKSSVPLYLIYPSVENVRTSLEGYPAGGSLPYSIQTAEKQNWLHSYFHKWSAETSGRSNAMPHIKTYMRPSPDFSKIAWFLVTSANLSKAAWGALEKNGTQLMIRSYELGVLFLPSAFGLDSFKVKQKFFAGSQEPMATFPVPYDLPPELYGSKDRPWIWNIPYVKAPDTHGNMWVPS
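Tdp1 1 nM final; 15 min RT w/ cpd; substrate 15 nM, 5 min; beads 10 ug/ml, 10 min; AlphaScreen read. Neg ctrl: no enzyme.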
miR-21 act: qHTS Assay for Modulators of miRNAs and/orActivators of miR-21 | HeLa miR-21 FLuc reporter, luciferase, 48 h | Potency, µM (top dose mostly 38.3 µM), usual class: activators | 340,000 tested, under 10 active;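 note: miR-21 action dims this reporter so a rising signal means less miR-21 action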
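Compounds were titrated across several concentrations (up to approximately 40 uM) and incubated 48 hours with HeLa miR-21-FLuc reporter cells (miR-21 target sequence downstream of FLuc, endogenous miR-21). Readout was firefly luciferase luminescence after lytic detection reagent.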
TDP1 cell noCPT: qHTS for Inhibitors of human tyrosyl-DNA phosphodiesterase 1 (TDP1): qHTS in cells in absence of CPT | DT40 Tdp1-/- hTDP1 cells, no CPT, ATP luminescence, 48 h | Potency, µM (titrated, usually from 46.2 µM), usual class: inhibitors | 420,000 compounds, 15% hits | AID 686978, 2013; note: nearly all actives have a fitted effect of over 55% in size
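Growth kinetics read by CellTiter-Glo luminescence after ≥48 hr at 37 °C. Cells: DT40 Tdp1-/- stably carrying human TDP1, 400 per well, compound exposure in the absence of CPT (DMSO vehicle).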
DT40 TDP1 CPT: qHTS for Inhibitors of human tyrosyl-DNA phosphodiesterase 1 (TDP1): qHTS in cells in presence of CPT; Potency, µM (doses to about 46.2 µM), hits mostly inhibitors; chicken DT40 Tdp1-/-;hTDP1 cells + 20 nM CPT, ATP luminescence, 48 h; 420,000 compounds, 12% hits; AID 686979, 2013; note: nearly all actives have a fitted effect of over 55% in size
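Chicken DT40 Tdp1-/- cells stably complemented with human TDP1 were seeded at 400 cells/well in medium containing 20 nM camptothecin, exposed to pin-transferred compounds, and grown at 37 °C for at least 48 hr. Viability was read as ATP luminescence.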
Numbers stand for hits; [ ] = remark or other dose. Most compounds without a hit are left out; they make up all but 16% or so of the library. Unless noted, calls come from the whole dose curve; as a rule, active = well fitted curve in the direction sought with a large enough effect; inconclusive = small, poorly fitted or top-dose-only effect, or another doubt; inactive = no such curve, though single readings can be large; an effect the other way counts as inactive or inconclusive.

`O=S(=O)(c1ccc(NC(=S)NCc2cccnc2)cc1)N1CCCCC1` gave uPA surface inh inactive, TDP1 block inactive, miR-21 act inconclusive, TDP1 cell noCPT 6.5µM and DT40 TDP1 CPT 8.2µM.
Screening Nc1nc(NCc2ccc(Cl)cc2)c2[nH]cnc2n1 returned TDP1 block inactive, TDP1 cell noCPT inconclusive and DT40 TDP1 CPT inconclusive.
`O=C(NCc1ccccc1)c1ccc2c(=O)n3c(nc2c1)CCCCC3` gave uPA surface inh inactive, TDP1 block inactive, miR-21 act inactive, TDP1 cell noCPT inconclusive and DT40 TDP1 CPT inactive.
For C/C(=N\Nc1ncc(Cl)cc1Cl)c1ccc(C#N)cc1 the results were uPA surface inh inactive, TDP1 block inactive, miR-21 act inactive, TDP1 cell noCPT inactive and DT40 TDP1 CPT inactive.
For CC(C)NC(=O)c1ccc(CSCc2ccccc2Cl)o1 the results were uPA surface inh inactive, miR-21 act inactive, TDP1 cell noCPT inconclusive and DT40 TDP1 CPT inconclusive.
For CC(C)Oc1ccccc1-c1nc(SCC(=O)c2ccc(F)cc2)n[nH]1 the results were TDP1 block inactive, miR-21 act inactive, TDP1 cell noCPT 16µM and DT40 TDP1 CPT 21µM.
COc1ccc(C(C(=O)NC2CCCC2)N(C(=O)c2snc(C(N)=O)c2N)c2cc(C)ccc2OC)cc1OC (stereo not drawn) was read as uPA surface inh inactive, TDP1 block inactive, miR-21 act inactive, TDP1 cell noCPT 18µM and DT40 TDP1 CPT inconclusive.
CC1=NNC(=O)/C1=C\c1cn(-c2ccccc2)nc1-c1ccccc1 was read as uPA surface inh inactive, TDP1 block inactive, miR-21 act inconclusive, TDP1 cell noCPT 4.1µM and DT40 TDP1 CPT 5.8µM.
`Cc1ccc(N2C(=O)/C(=C/c3cccnc3)SC2=S)cc1` gave uPA surface inh inactive, TDP1 block inactive, miR-21 act inactive, TDP1 cell noCPT inactive and DT40 TDP1 CPT inactive.
Screening CC1=C(CCN2CCN(C3CCCC3)C(CCO)C2)C(C)(C)CCC1 (stereo not drawn) returned uPA surface inh inactive, TDP1 block inactive, miR-21 act inactive, TDP1 cell noCPT inconclusive and DT40 TDP1 CPT 20.6µM.
Cc1cc(C(=O)N2CCN(c3cc(Cl)ccc3C)CC2)c2c(C)nn(-c3ccccc3)c2n1 was read as TDP1 block inactive, miR-21 act inactive, TDP1 cell noCPT inconclusive and DT40 TDP1 CPT 21µM.
`O=C1C=C(c2cc3ccccc3s2)C[C@@H](c2ccc(F)cc2)C1` gave uPA surface inh inactive, TDP1 block inactive, TDP1 cell noCPT inconclusive and DT40 TDP1 CPT inconclusive.
`O=C(c1ccc2ccccc2c1)C1CCCN(S(=O)(=O)c2cccnc2)C1` (stereo not drawn) gave TDP1 block inactive, miR-21 act inactive, TDP1 cell noCPT 20.6µM and DT40 TDP1 CPT 23.1µM.
Screening O=C1C=C(c2cc3ccccc3s2)C[C@@H](c2ccc(Cl)cc2)C1 returned uPA surface inh inactive, TDP1 block inactive, TDP1 cell noCPT inconclusive and DT40 TDP1 CPT 9.2µM.
COc1ccc(N(CC(=O)N2CCc3ccccc32)S(=O)(=O)c2c(C)n[nH]c2C)cc1 was read as uPA surface inh inactive, TDP1 block inactive, miR-21 act inactive, TDP1 cell noCPT inconclusive and DT40 TDP1 CPT inactive.
COc1cccc(CN2CCN(Cc3ccc(O)cc3)CC2CCO)c1 (stereo not drawn) was read as uPA surface inh inactive, TDP1 block inactive, miR-21 act inactive, TDP1 cell noCPT inactive and DT40 TDP1 CPT inactive.
For Cc1ccc(C)c(-c2nnc(NC(=O)c3ccc4c(c3)OCCO4)o2)c1 the results were TDP1 block inactive, miR-21 act inactive, TDP1 cell noCPT 8.2µM and DT40 TDP1 CPT 18µM.
Screening CCOC(=O)CSc1nc2c(sc(=S)n2-c2ccc(CC)cc2)c(=O)[nH]1 returned uPA surface inh inactive, miR-21 act inactive, TDP1 cell noCPT inconclusive and DT40 TDP1 CPT inactive.
`OCCNCc1c(OCc2ccc(Cl)cc2)ccc2ccccc12` gave uPA surface inh inactive, miR-21 act inconclusive, TDP1 cell noCPT 23µM and DT40 TDP1 CPT 18µM.
Screening COc1ccc(C(=O)Nc2ccc(S(=O)(=O)N3CCCC3)cc2)cc1 returned uPA surface inh inactive, TDP1 block inactive, miR-21 act inactive, TDP1 cell noCPT inactive and DT40 TDP1 CPT inactive.
For Cc1ccc(NC(=O)CCCn2c3ccccc3c(=O)c3cc(C)ccc32)c(Br)c1 the results were TDP1 block inactive[12.3 µM], miR-21 act inactive, TDP1 cell noCPT 14.6µM and DT40 TDP1 CPT inconclusive.
COCCSc1nnc(NC(=O)CS(=O)(=O)c2ccc(C)cc2)s1 was read as uPA surface inh inactive, TDP1 block inactive[0.0935 µM], miR-21 act inactive, TDP1 cell noCPT inactive and DT40 TDP1 CPT inactive.
`CCCCN(C)CCNC(=O)Cn1ncc2c([nH]c3ccccc32)c1=O` gave TDP1 block inactive, miR-21 act inactive, TDP1 cell noCPT inactive and DT40 TDP1 CPT inactive.
COCCCNC(=S)NNC(=O)C1CC1c1ccc(C(C)(C)C)cc1 (stereo not drawn) was read as uPA surface inh inactive, TDP1 block inactive, miR-21 act inactive, TDP1 cell noCPT 8.2µM and DT40 TDP1 CPT 11.6µM.
`Cc1ccc(S(=O)(=O)c2nnn3c2nc(N(C)Cc2ccccc2)c2cc(Cl)ccc23)cc1C` gave TDP1 block inactive, miR-21 act inactive, TDP1 cell noCPT 12µM and DT40 TDP1 CPT 13µM.
Screening CCCCn1c(=O)[nH]c(=O)c2c1nc(Cn1ncc(Cl)c(Cl)c1=O)n2CCC returned uPA surface inh inactive, TDP1 block inactive, miR-21 act inconclusive, TDP1 cell noCPT 2.6µM and DT40 TDP1 CPT 4.6µM.
Screening Cc1cc(Cl)nc(-n2nc(C)cc2C)n1 returned uPA surface inh inactive, TDP1 block inactive, miR-21 act inactive, TDP1 cell noCPT inactive and DT40 TDP1 CPT inactive.
For CCCCCCCCCCCCCCCC(=O)NCCc1ccc(O)c(O)c1 the results were TDP1 block inactive.
For CC(C)OCCCN1C(=O)c2[nH]nc(-c3ccccc3O)c2C1c1ccc(OCc2ccccc2)cc1 (stereo not drawn) the results were TDP1 block inactive, miR-21 act inconclusive, TDP1 cell noCPT 12µM and DT40 TDP1 CPT 15µM.
